Molecules are shown by their SMILES. Inconclusive results are not listed. Entries that show only a call come without a potency. Active and inactive are the calls of the source. Calls come from the whole dose curve; as a rule, active = well fitted antagonist curve with a large enough effect in the main read-out, with a control signal flat; inconclusive = small, poorly fitted or top-dose-only effect; inactive = no such curve, though single readings can be large or run the other way.

Sequence of Neuropeptide S receptor (Homo sapiens) (Q6W5P4 whole entry, looked up): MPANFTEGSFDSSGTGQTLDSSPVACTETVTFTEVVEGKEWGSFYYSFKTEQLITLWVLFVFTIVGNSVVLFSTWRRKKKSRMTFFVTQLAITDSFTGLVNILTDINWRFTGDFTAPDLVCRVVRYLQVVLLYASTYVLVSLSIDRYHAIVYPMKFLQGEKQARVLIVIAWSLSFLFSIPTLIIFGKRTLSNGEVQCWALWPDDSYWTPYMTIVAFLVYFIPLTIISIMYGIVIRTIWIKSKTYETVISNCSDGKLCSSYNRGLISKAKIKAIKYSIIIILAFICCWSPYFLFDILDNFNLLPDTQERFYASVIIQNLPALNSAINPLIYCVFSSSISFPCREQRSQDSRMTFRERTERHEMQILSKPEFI

The experiment concerns the target Neuropeptide S receptor (Homo sapiens) (UniProt Q6W5P4). As to the kind of experiment: Confirmation Concentration-Response Assay for Antagonists of the Neuropeptide S Receptor: Calcium Signal Transduction, SAR for Probe. The note with it: CHO-NPSR cells, NPS-induced calcium fluorescence, FDSS; series mostly up to 19.3 µM. The procedure, abridged:
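Calcium flux was measured by kinetic fluorescence in dye-loaded CHO-NPSR cells, first after compound addition (210 s), then after NPS challenge (60 nM in stimulation reagent, 140 s). Hill-equation fitting gave AC50.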
Consider `CC1(C)O[C@@H]2C[C@H]3[C@@H]4C[C@H](F)C5=CC(=O)CC[C@]5(C)[C@H]4[C@@H](O)C[C@]3(C)[C@]2(C(=O)CO)O1`, for which the Potency result is “inactive”. With `C/C(=N\NC(=S)NC1CCCCC1)c1c(F)cccc1F` the entry was “inactive”. To `COc1cccc(C2c3c(ncn(-c4cccc(OC)c4)c3=N)Oc3ccc4ccccc4c32)c1` (stereo unspecified) belongs 5.52 µM (active); to `O=C(NCc1ccc(F)cc1)n1cc(P(=S)(c2ccccc2)c2ccccc2)c2ccccc21`, “inactive”. Turning to `COc1cccc(C2c3c(ncn(-c4ccc(Br)cc4)c3=N)Oc3ccc4ccccc4c32)c1` (stereo unspecified), the Potency is 2.76 µM (active). With `CCCN1C(=O)/C(=C\C=C2/C=CN(CC)c3ccccc32)SC1=S` the entry was “inactive”; with `Cc1nnc(NC(=O)c2cccc(S(=O)(=O)N3CCc4ccccc43)c2)s1`, “inactive”; with `Cc1c(P(=S)(c2ccccc2)c2ccccc2)[n+]2ccccc2n1CC(=O)c1ccccc1`, 2.76 µM (active). With `Cc1ccc(S(=O)(=O)Nc2cccc3ncccc23)s1` the figure was 3.16 µM (active); with `COc1cccc(C2c3c(ncn(-c4ccc(F)cc4)c3=N)Oc3ccc4ccccc4c32)c1` (stereo unspecified), 3.48 µM (active); with `CC(C)Cc1nc(N2CCN(C(=O)c3ccccc3)CC2)c(C#N)c2c1CCC2`, “inactive”. To `COc1cccc(C2c3c(ncn(-c4cccc(C)c4)c3=N)Oc3ccc4ccccc4c32)c1` (stereo unspecified) belongs 4.38 µM (active). In the case of `COc1cc(/C=C2\SC(c3ccc(C)cc3)=NC2=O)cc(OC)c1O`, the Potency entry is “inactive”. With `O=C1OC(c2ccccc2)(c2ccccc2)N2CCN(C(=O)NCc3ccc(F)cc3)CC12` (stereo unspecified) the figure was 0.139 µM (active).

Consider `COc1ccc(C2c3c(nc(C)[nH]c3=O)Oc3ccc4ccccc4c32)cc1OC` (stereo unspecified), for which the Potency result is “inactive”. To `N=C1c2ccccc2CN1c1ccc(N2CCOCC2)c(S(=O)(=O)Nc2ccc(Cl)cc2)c1` belongs 1.41 µM (active); to `Cc1nn(C)cc1/C=N/NC(=S)Nc1ccccc1`, “inactive”; to `COC(=O)c1ccc(C(=O)OC)c(NC(=O)CSc2cccc[n+]2[O-])c1`, “inactive”. Regarding `COc1cccc(C2c3c(ncn(-c4ccccc4Cl)c3=N)Oc3ccc4ccccc4c32)c1` (stereo unspecified), the Potency is 5.52 µM (active). Turning to `COc1ccc2c(c1)Oc1ncn(CCN3CCOCC3)c(=N)c1C2c1ccc(OC)c(OC)c1` (stereo unspecified), the Potency is 11 µM (active). With `Cc1nc2ccccn2c1P(=O)(c1ccccc1)c1ccccc1` the entry was “inactive”.

The values are drawn from PubChem BioAssay AID2567 (National Center for Advancing Translational Sciences (NCATS), 2010).
